Source: PubChem BioAssay (NCATS)
Results filed as inconclusive are left out. A number with no mark means an inactive call. Calls come from the whole dose curve; as a rule, active = well fitted inhibition curve with a large enough effect; inconclusive = small, poorly fitted or top-dose-only effect; inactive = flat fitted curve, though single readings scatter.

Target: Lysine-specific demethylase 5B (Homo sapiens) (UniProt Q9UGL1)
Assay: Optimization screen for KDM5B Histone Demethylases FDH coupled qHTS against the LOPAC library (AID 1347166); note: 0% is about no effect
Conditions: KDM5B demethylation, FDH-coupled NADH fluorescence (FDH is formaldehyde dehydrogenase); series mostly up to 57.5 µM; activity, negative = inhibition: at the top concentration
How it was run: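 KDM5BDeltaAP (200nM final) preincubated 10 min with compound, then 12.5uM H3K4Me3, 25uM a-ketoglutarate, ascorbate, Fe(II), NAD+ and FDH added; 50mM HEPES pH 7.5, 0.01% Tween-20. NADH fluorescence (340/450 nm) change over 30 min, room temperature.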

Sequence of Lysine-specific demethylase 5B (Homo sapiens) (Q9UGL1 whole entry, looked up): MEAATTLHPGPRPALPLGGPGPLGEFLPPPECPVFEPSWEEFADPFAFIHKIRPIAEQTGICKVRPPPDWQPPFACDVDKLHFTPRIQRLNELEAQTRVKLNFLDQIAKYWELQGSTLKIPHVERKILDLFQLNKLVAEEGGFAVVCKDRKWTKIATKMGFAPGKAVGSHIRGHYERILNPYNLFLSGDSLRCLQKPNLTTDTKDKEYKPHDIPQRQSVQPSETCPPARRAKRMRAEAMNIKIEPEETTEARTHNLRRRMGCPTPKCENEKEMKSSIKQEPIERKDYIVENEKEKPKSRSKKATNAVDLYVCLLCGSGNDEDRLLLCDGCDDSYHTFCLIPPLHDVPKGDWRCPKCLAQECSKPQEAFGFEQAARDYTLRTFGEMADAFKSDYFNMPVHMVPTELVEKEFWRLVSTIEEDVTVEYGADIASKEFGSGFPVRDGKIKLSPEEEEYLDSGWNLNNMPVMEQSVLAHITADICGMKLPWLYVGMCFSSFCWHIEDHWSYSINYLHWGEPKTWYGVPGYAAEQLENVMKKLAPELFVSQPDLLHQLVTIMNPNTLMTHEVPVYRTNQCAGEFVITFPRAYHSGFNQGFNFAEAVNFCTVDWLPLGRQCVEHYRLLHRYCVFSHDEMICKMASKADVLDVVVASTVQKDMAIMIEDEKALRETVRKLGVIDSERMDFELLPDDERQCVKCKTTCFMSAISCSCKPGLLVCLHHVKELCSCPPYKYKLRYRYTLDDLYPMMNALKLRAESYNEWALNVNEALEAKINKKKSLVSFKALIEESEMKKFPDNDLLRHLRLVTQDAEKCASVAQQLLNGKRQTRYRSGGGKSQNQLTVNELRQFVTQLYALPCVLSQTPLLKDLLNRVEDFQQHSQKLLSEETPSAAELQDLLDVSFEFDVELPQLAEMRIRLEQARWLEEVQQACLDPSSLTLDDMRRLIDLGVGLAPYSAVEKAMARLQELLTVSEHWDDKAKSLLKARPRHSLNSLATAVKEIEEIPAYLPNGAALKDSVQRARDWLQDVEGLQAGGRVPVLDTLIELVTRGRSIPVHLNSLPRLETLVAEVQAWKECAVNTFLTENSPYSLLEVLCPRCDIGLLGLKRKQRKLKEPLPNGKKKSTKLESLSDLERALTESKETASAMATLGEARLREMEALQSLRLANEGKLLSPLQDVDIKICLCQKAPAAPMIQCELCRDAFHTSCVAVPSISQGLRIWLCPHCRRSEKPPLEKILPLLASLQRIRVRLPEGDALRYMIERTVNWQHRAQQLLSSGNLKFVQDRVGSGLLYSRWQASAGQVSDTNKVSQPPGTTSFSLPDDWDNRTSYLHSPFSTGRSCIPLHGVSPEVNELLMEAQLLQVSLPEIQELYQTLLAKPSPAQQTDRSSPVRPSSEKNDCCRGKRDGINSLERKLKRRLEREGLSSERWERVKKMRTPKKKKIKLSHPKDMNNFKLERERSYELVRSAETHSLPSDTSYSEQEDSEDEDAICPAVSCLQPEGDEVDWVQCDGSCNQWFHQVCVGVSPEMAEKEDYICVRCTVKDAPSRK

Row | SMILES | activity, negative = inhibition
1 | COc1ccc(C2CNC(=O)C2)cc1OC1CCCC1 (configuration not stated) | -5.67%
2 | CN(C)CCOC(c1ccccc1)c1ccccc1 | -3.33%
3 | CN1CCN2c3ccccc3Cc3ccccc3C2C1 (configuration not stated) | -2.51%
4 | CCC1(C)CC(=O)NC1=O (configuration not stated) | -4.98%
5 | CCCCc1oc2ccccc2c1C(=O)c1cc(I)c(OCCN(CC)CC)c(I)c1 | -17.2%
6 | CC(C)Cc1ccc(C(C)C(=O)O)cc1 (configuration not stated) | -4.49%
7 | COc1ccccc1OCCNCC(O)COc1cccc2[nH]c3ccccc3c12 (configuration not stated) | -5.87%
8 | Nc1ccn([C@H]2CC[C@@H](CO)O2)c(=O)n1 | 0.519%
9 | Cn1c(=O)c2c(ncn2C)n(C)c1=O | -8.63%
10 | CC#C[C@]1(O)CC[C@H]2[C@@H]3CCC4=CC(=O)CCC4=C3[C@@H](c3ccc(N(C)C)cc3)C[C@@]21C | -10%
11 | CCc1cccc2c3c([nH]c12)C(CC)(CC(=O)O)OCC3 (configuration not stated) | -5.32%
12 | Nc1nnc(-c2cccc(Cl)c2Cl)c(N)n1 | -9.49%
13 | Cc1cn([C@H]2C=C[C@@H](CO)O2)c(=O)[nH]c1=O | -3.2%
14 | Cn1c(=O)c2[nH]cnc2n(C)c1=O | -8.38%
15 | CN1C(C(=O)Nc2ccccn2)=C(O)c2ccccc2S1(=O)=O | -8.12%
16 | NS(=O)(=O)c1cc2c(cc1Cl)NCNS2(=O)=O | -7.48%
17 | COc1nc(C)nc(Cl)c1NC1=NCCN1 | -4.07%
18 | O=C(C1CCCCC1)N1CC(=O)N2CCc3ccccc3C2C1 (configuration not stated) | 1.91%
19 | Cc1cc(C(C)(C)C)c(O)c(C)c1CC1=NCCN1 | 0.638%
20 | CN(C)c1nc(N(C)C)nc(N(C)C)n1 | -3.92%
21 | NCCCCCC(=O)O | -3.54%
22 | CC(COc1ccccc1)N(CCCl)Cc1ccccc1 (configuration not stated) | -2.55%
